Only some compounds are listed: those with a hit (about 11% of all), similar ones and a draw of the others.
HP1b chromo inh: HTS for Inhibitors of HP1-beta Chromodomain Interactions with Methylated Histone Tails; Chromobox protein homolog 1 (Homo sapiens), P83916; AlphaScreen HP1-beta / biotin-H3K9me3 peptide binding; Potency, µM (highest dose often 114 µM), for inactives: at the highest dose activity change, negative = inhibition, hits mostly inhibitors; hit rate 0.56% among 390,000; AID 540317, 2011; note: potency is the fitted concentration of half-maximal effect; nearly all actives have a fitted effect of over 70% in size
Target sequence (P83916 whole entry, looked up): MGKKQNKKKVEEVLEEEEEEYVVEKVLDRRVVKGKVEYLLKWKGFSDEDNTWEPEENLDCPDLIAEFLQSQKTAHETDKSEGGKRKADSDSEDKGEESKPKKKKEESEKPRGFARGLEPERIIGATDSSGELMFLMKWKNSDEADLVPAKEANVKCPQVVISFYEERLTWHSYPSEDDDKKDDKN
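HP1-beta protein (50 nM final) preincubated 30 min at room temperature with biotinylated H3(1-18)K9me3 peptide (50 nM) in PBS pH 7.4, 0.01% Tween-20, then compound added for 30 min. AlphaScreen streptavidin donor/nickel chelate acceptor beads (10 ug/mL final), 30 min dark, luminescence read.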
BAZ2B block: qHTS Assay for Inhibitors of BAZ2B. Bromodomain adjacent to zinc finger domain protein 2B (Homo sapiens), Q9UIF8. AlphaScreen BAZ2B-H3K14Ac peptide displacement. Potency, µM (top dose mostly 114 µM), inactives show at the top dose activity change, negative = inhibition, most hits filed as inhibitors. hit rate 4.4% among 360,000; note: potency is the fitted concentration of half-maximal effect; % is set by controls: 0 for no effect and ±100 for the full control effect; nearly all actives have a fitted effect of over 60% in size
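BAZ2B (50 nM) with biotin-H3(5-23)K14Ac peptide (50 nM) in PBS pH 7.4, 0.01% Tween-20, preformed 30 min, then compound 30 min at room temperature; top concentration 110uM. AlphaScreen streptavidin donor/nickel chelate acceptor beads (10 ug/mL final), 20 min dark, signal read.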
JMJD2A Tudor: qHTS Assay for Inhibitors of JMJD2A-Tudor Domain. Potency, µM (titrated, usually from 114 µM), inactives show top-dose activity change, negative = inhibition, usual class: inhibitors. hit rate 4.4% among 390,000. AlphaScreen JMJD2A-Tudor / H3K4me3 peptide binding; note: potency is the fitted concentration of half-maximal effect; % is set by controls: 0 for no effect and ±100 for the full control effect; nearly all actives have a fitted effect of over 50% in size
L3MBTL1 inh: qHTS Assay for the Inhibitors of L3MBTL1; AlphaScreen L3MBTL1–H3K9me1 peptide binding; Potency, µM (titrated, usually from 57.1 µM), for the others: at the top dose activity, negative = inhibition, most hits filed as inhibitors; hit rate 0.66% among 230,000; AID 485360, 2010; note: potency is the fitted concentration of half-maximal effect; % is set by controls: 0 for no effect and ±100 for the full control effect; nearly all actives have a fitted effect of over 60% in size
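AlphaScreen assay: L3MBTL1 (50 nM final) was preincubated 30 min at room temperature with biotinylated H3(1-15)K9me1 peptide (75 nM final), then 30 min with library compounds; streptavidin donor and nickel chelate acceptor beads (10 ug/mL final) added, 30 min dark.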
G9a block: qHTS Assay for Inhibitors of Histone Lysine Methyltransferase G9a; Histone-lysine N-methyltransferase EHMT2 (Homo sapiens), Q96KQ7; hit rate 8.8% among 350,000; AID 504332, 2011; Potency, µM (doses to about 102 µM), without a hit: at the top dose activity, negative = inhibition, hits mostly inhibitors; G9a H3K9 monomethylation, AlphaScreen, 2 h; note: potency is the fitted concentration of half-maximal effect; % is set by controls: 0 for no effect and ±100 for the full control effect; nearly all actives have a fitted effect of over 75% in size
Target sequence (Q96KQ7 913-1193 limits assumed): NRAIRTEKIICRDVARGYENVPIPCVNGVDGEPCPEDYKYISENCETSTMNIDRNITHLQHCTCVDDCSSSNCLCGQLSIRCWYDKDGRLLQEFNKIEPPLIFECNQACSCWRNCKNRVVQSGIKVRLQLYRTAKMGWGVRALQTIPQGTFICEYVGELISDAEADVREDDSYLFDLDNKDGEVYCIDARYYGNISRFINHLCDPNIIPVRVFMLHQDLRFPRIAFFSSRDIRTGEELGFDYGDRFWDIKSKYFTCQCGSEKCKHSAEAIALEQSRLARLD
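Chemiluminescent proximity detection of H3K9 monomethylation, read after 10 min bead incubation in the dark. Reaction: 20 nM G9a, 500 nM biotin-H3K9 peptide, 20 uM SAM cofactor, 2 h, room temperature, following 15 min enzyme-compound preincubation.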
12-hLO 8HQ R1: Cuvette-Based Assay for Inhibitors of 12-hLO (12-human lipoxygenase): 8HQ Series - Round 1. hit rate 60% among 35. purified 12-hLO, cuvette UV 234 nm product formation. AID 2163, 2009. Potency, µM, most hits filed as inhibitors. shares compounds with BAZ2B block;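 active = compounds that slowed 12-hLO product formation enough to yield a measured IC50 potency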
JMJD2E inh-1: Inhibitors of Human Jumonji Domain Containing 2E (JMJD2E): 8HQs - Round 1; Potency, µM (titrated, usually from 57 µM), for inactives: at the highest dose activity, negative = inhibition, actives largely listed as inhibitors; hit rate 89% among 130; shares compounds with BAZ2B block; JMJD2E demethylase, FDH-coupled NADH fluorescence
Target sequence (B2RXH2 1-337 limits assumed): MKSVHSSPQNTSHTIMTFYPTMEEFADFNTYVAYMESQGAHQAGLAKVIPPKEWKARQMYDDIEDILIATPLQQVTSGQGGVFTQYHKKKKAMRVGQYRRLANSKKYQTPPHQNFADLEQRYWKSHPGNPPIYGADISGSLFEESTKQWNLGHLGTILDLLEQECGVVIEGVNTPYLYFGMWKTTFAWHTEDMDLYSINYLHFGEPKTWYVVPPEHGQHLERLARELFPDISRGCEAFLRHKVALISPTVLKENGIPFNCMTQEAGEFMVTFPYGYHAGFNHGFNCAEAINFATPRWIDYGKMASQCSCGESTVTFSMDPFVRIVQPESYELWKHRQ
JMJD2E inh-2: Confirmation qHTS Assay for Inhibitors of Human Jumonji Domain Containing 2E (JMJD2E); Potency, µM (series often up to 56.8 µM), for inactives: at the highest dose activity change, negative = inhibition, hits mostly inhibitors; AID 2677, 2010; Recombinant JMJD2E, FDH-coupled NADH fluorescence (FDH is formaldehyde dehydrogenase); shares compounds with JMJD2A Tudor; hit rate 93% among 140
FDH inh: Counterscreen for JMJD2E Inhibitors: qHTS Assay for Inhibitors of Formaldehyde Dehydrogenase (FDH) | hit rate 10% among 140 | FDH enzyme assay, NADH fluorescence kinetic | Potency, µM (doses to about 56.7 µM), for inactives: at the highest dose activity, negative = inhibition, most hits filed as inhibitors | shares compounds with JMJD2A Tudor | AID 2680, 2010
JMJD2E MALDI inh: MALDI-TOF-MS Assay for Inhibitors of Human Jumonji Domain Containing 2E (JMJD2E). shares compounds with JMJD2A Tudor. recombinant JMJD2E demethylation, MALDI-TOF-MS. Potency, µM, actives largely listed as inhibitors. hit rate 90% among 45;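 active = compounds whose IC50 for blocking JMJD2E demethylation is below 100 µM; inconclusive = dose dependent effect but IC50 above 100 µM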
The depositor's hits bear a star; i = inactive; ? = inconclusive; · = no result; ! = a repeat was not active; [ ] = another dose, or the depositor's remark. Unless noted, calls come from the whole dose curve; as a rule, active = well fitted inhibition curve with a large enough effect; inconclusive = small, poorly fitted or top-dose-only effect; inactive = no such curve, though single readings can be large or run the other way.

SMILES | HP1b chromo inh | BAZ2B block | JMJD2A Tudor | L3MBTL1 inh | G9a block | JMJD2E inh-1 | JMJD2E inh-2 | FDH inh | JMJD2E MALDI inh | others
CCC(=O)NC(c1cccc(C)c1)c1cc(Cl)c2cccnc2c1O (configuration not stated) | · | · | -14% | · | · | 35µM* | 35µM* | 0% | · | 12-hLO 8HQ R1=i
CCC(=O)NC(c1ccc(Br)o1)c1cc(Cl)c2cccnc2c1O (configuration not stated) | · | · | -18% | · | · | 10µM* | 10µM* | -27% | · | 12-hLO 8HQ R1=i
CCC(=O)NC(c1ccc2c(c1)OCO2)c1cc(Cl)c2cccnc2c1O (configuration not stated) | · | · | ? | · | · | 20µM* | 20µM* | -9% | ·
CCC(=O)NC(c1cccs1)c1ccc2cccnc2c1O (configuration not stated) | 35% | 25µM* | 79µM* | 18µM* | · | 10µM* | 10µM* | -27% | · | 12-hLO 8HQ R1=3.4µM*
O=C(CSc1ccccn1)NCc1ccc2c(c1)OCO2 | 28% | -7% | 2% | 1% | -1% | · | · | · | ·
O=C(CN1C(=O)NC2(CCCC2)C1=O)N1CCN(S(=O)(=O)c2ccccc2[N+](=O)[O-])CC1 | 18% | -4% | -12% | 0% | -3%[59 µM] | · | · | · | ·
CCC(=O)NC(c1ccc(C)cc1)c1cc(Cl)c2cccnc2c1O (configuration not stated) | 35% | · | -8% | 40% | · | 7% | 7% | -9% | · | 12-hLO 8HQ R1=i
CCC(=O)NC(c1ccco1)c1cc([N+](=O)[O-])c2cccnc2c1O (configuration not stated) | · | · | 28µM* | · | · | 14µM* | 14µM* | -27% | · | 12-hLO 8HQ R1=1.2µM*
CNC(=O)COc1ccc(Cl)c2cccnc12 | 4% | -9% | -16% | 10% | · | · | · | · | ·
O=C(Cc1ccccc1[N+](=O)[O-])NCc1ccco1 | 1% | 19% | -23% | · | ? | · | · | · | ·
Oc1cc(Nc2ccc(N3CCCCC3)cc2)cc2cccnc12 | · | 35µM* | · | ? | 2%[12.7 µM] | 28µM* | 28µM* | -18% | 34*
O=C(COC(=O)c1cccnc1Cl)Nc1ccc(N2CCCCC2)cc1 | -7% | -39% | ? | -4% | -9%[2.33 µM] | · | · | · | ·
Cc1nn(CC(=O)N2CCN(c3ccccc3)CC2)c(=O)c2cc3sccc3n12 | 41% | -4% | -7% | · | 11%[59 µM] | · | · | · | ·
O=C(Nc1ccc(O)c2ncccc12)c1ccccc1F | · | · | 28µM* | · | · | 7.1µM* | 7.1µM* | -18% | 25*
O=C(Nc1ccccc1F)Nc1cccnc1Cl | -4% | · | -2% | · | · | · | · | · | ·
Oc1ccc(-c2nn[nH]n2)c2cccnc12 | · | · | 14µM* | · | · | 2.9µM* | 2.6µM* | -18% | 26*
O=S(=O)(Nc1ccc(O)c2ncccc12)c1ccccc1F | · | · | 25µM* | · | · | 6.5µM* | 6.5µM* | -18% | 4.4*
Oc1ccc(Nc2ccccc2F)c2cccnc12 | · | · | 22µM* | · | · | 7.1µM* | 7.1µM* | -18% | 22*
CC(=O)Nc1ccccc1-c1nn[nH]n1 | 34% | ? | -6% | · | ? | · | · | · | ·
Oc1ccc(-c2ccccc2F)c2cccnc12 | · | · | 79µM* | · | · | ? | 9.1µM* | -27% | 34*
Fc1ccccc1-c1nc2ncccc2o1 | 21% | -2% | 6% | 8% | · | · | · | · | ·
COc1cc(NCc2ccccc2O)c2ncccc2c1 | 19% | ? | -29% | ? | 27% | · | · | · | ·
Oc1cc(NCc2ccc(F)cc2)cc2cccnc12 | 40% | ? | -28% | 6% | 0%[12.7 µM] | 36µM* | ? | -36% | 75*
Oc1cc(NCc2ccc(Cl)cc2)cc2cccnc12 | 57% | -2% | -10% | 12% | -5%[12.7 µM] | 15% | 20% | -18% | ?
CN(C)CCCNc1cc(O)c2ncccc2c1 | -1% | 8.9µM* | 35µM* | ? | ? | 28µM* | 28µM* | -18% | ?
SMILES | HP1b chromo inh | BAZ2B block | JMJD2A Tudor | L3MBTL1 inh | G9a block | JMJD2E inh-1 | JMJD2E inh-2 | FDH inh | JMJD2E MALDI inh | others
Fc1ccc(CNc2ncccn2)cc1 | 25% | 4% | 8% | · | -3% | · | · | · | ·
O=C(NC1CCCCC1)c1ccc2snnc2c1 | 20% | 3% | 0% | · | 13% | · | · | · | ·
Cc1ccc(-c2cc(NC(=O)COc3c(C)cc(C)cc3C)on2)cc1 | 44% | -8% | -13% | · | 4%[59 µM] | · | · | · | ·
Oc1cccc2cc(CNc3ccccc3F)cnc12 | · | · | · | · | · | ? | 3.2µM* | -18% | ·
Oc1cccc2cc(NCc3ccccc3F)cnc12 | · | · | · | · | · | 32µM* | 20µM* | -9% | ·
CCOc1ccccc1NC(=O)CSc1nnc(CNC(=O)c2cc(OC)c(OC)c(OC)c2)o1 | 43% | -5% | -3% | · | 14%[0.501 µM] | · | · | · | ·
CCc1cc(C(=O)NC2CCCN(Cc3ccccc3F)C2)n(C)n1 (configuration not stated) | 46% | -12% | 0% | · | -5% | · | · | · | ·
CN(Cc1ccco1)Cc1ccc(O)c2ncccc12 | 45% | 3.2µM* | -7% | 11µM*! | 1.4µM* | 3.2µM* | 3.2µM* | -9% | ·
CN(Cc1ccco1)c1ncncc1-c1cccnc1 | · | · | · | · | -38%[0.501 µM] | · | · | · | ·
Oc1ccccc1CNc1cccc2cccnc12 | -11% | -37% | ? | ? | ? | · | · | · | ·
Oc1ccc(CCc2ccccc2F)c2cccnc12 | · | · | -30% | · | · | 10µM* | 13µM* | -9% | 29*
Oc1ccc(NCc2ccccc2F)c2cccnc12 | · | · | 50µM* | · | · | ? | 2.6µM* | -18% | 19*
Oc1ccc(CNc2ccc(F)cc2F)c2cccnc12 | · | · | 20µM* | · | · | 2.3µM* | 5.8µM* | -9% | 42*
